Screens: PubChem, several laboratories
PriA SSB inh – K. pneumoniae PriA-SSBct interaction inhibition; AlphaScreen SSBct-PriA binding, biotinylated peptide; inhibition, % at 33 µM; hit rate 0.6% among 430,000; AID 1272365; in the data active = inhibition mostly above about 37%, no sharp cut-off; inactive = mostly below about 20%
VHR inh abs – inhibitors of human VHR1 phosphatase (DUSP3); P51452; recombinant VHR phosphatase, pNPP absorbance; inhibition, % at 13.3 µM; hit rate 0.52% among 290,000; in the data active = inhibition above about 50%
Target sequence (P51452 whole entry, looked up): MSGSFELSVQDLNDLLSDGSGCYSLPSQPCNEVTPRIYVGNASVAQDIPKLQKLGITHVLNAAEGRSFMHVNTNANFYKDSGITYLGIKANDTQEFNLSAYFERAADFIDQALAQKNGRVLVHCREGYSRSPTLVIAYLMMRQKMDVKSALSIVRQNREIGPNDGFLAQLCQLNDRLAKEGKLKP
3CLpro inhibitor – SARS-CoV 3CLpro protease inhibition | P0C6X7 | recombinant SARS-CoV 3CLpro, quenched FRET peptide cleavage | inhibition, % at 6 µM | hit rate 0.14% among 290,000 | AID 1706; in the data active = inhibition above about 12%
RecA splice inh – inhibitors of M. tuberculosis RecA intein splicing; AID 2221; inhibition, % (test concentration not listed); P9WHJ3; cell-free RecA intein splicing, fluorescence; hit rate 0.75% among 290,000; in the data active = inhibition above about 30%
CCHF vOTU inh-1 – CCHFV vOTU protease inhibition; AID 651958; inhibition, % at 11.5 µM; Pep-AMC fluorescence; hit rate 0.55% among 370,000
CCHF vOTU inh-2 – CCHFV vOTU protease inhibition, confirmation; Recombinant CCHFV vOTU, Pep-AMC fluorescence; AID 686976; shares compounds with CCHF vOTU inh-1; hit rate 17% among 1,900; inhibition, % at 11.5 µM
Of the large screens only hits and unclear results are named; the others gave an inactive call (follow-up assays come after a bar, where shown). In the library only some 1.7% were active in any assay of this set; here they are far more common. Rule as the data show it, unless noted: active = inhibition above about 30%; inactive = the rest.

CCOc1ccc(N2C(=O)C3C4C=CC(C4)C3C2=O)cc1 (stereo not drawn)	none (no result: VHR inh abs, 3CLpro inhibitor, RecA splice inh, CCHF vOTU inh-1)
COc1cc(/C=N/NC(=O)C(Cc2c[nH]c3ccccc23)NC(=O)OCc2ccccc2)cc([N+](=O)[O-])c1O (stereo not drawn)	CCHF vOTU inh-1 35 (no result: PriA SSB inh) | CCHF vOTU inh-2 inactive
Cc1cc(C#N)c(C)c(SCc2[nH]nc3c2C(c2ccccc2)C(C#N)=C(N)O3)n1 (stereo not drawn)	none
CCOc1ccc(C2C(C#N)=C(N)Oc3nc[nH]c(=O)c32)cc1OC (stereo not drawn)	none
COc1cc(/C=N/NC(=O)C(Cc2c[nH]c3ccccc23)NC(=O)OCC(C)C)cc([N+](=O)[O-])c1O (stereo not drawn)	none (no result: PriA SSB inh)
O=C(Nc1cc(C(F)(F)F)ccc1F)C1Cc2c(-c3ccccc3Oc3ccccc3)ccnc2O1 (stereo not drawn)	CCHF vOTU inh-1 36.1 (no result: PriA SSB inh, VHR inh abs, 3CLpro inhibitor, RecA splice inh) | CCHF vOTU inh-2 inactive
O=C(NCC(O)c1ccoc1)Nc1c(F)cccc1F (stereo not drawn)	none (no result: VHR inh abs, 3CLpro inhibitor, RecA splice inh, CCHF vOTU inh-1)
O=C(c1ccco1)N1CCN(C(=O)c2ccc(CS(=O)c3ccc(Cl)cc3)o2)CC1 (stereo not drawn)	CCHF vOTU inh-1 39.3 | CCHF vOTU inh-2 inactive
CCOc1ccc(C(=O)C(C)OC(=O)C2CCN(c3ccc(C(F)(F)F)cn3)CC2)cc1 (stereo not drawn)	CCHF vOTU inh-1 35 (no result: VHR inh abs, 3CLpro inhibitor) | CCHF vOTU inh-2 inactive
CN(C)c1ccc(/C=N/NC(=O)c2cc(=O)[nH]c3ccccc23)cc1	CCHF vOTU inh-1 32 (no result: PriA SSB inh) | CCHF vOTU inh-2 inactive
CC1(C)CC(C(CCN(Cc2ccccc2)C(=O)c2ccco2)c2ccc(F)cc2)CCO1 (stereo not drawn)	RecA splice inh 35, CCHF vOTU inh-1 33 | CCHF vOTU inh-2 inactive
COc1ccc(S(=O)(=O)NCc2ccccn2)c2ccccc12	none (no result: VHR inh abs, 3CLpro inhibitor, RecA splice inh, CCHF vOTU inh-1)
COc1ccc(OC)c2sc(NC(=O)c3c(F)cccc3F)nc12	none (no result: VHR inh abs, 3CLpro inhibitor, RecA splice inh, CCHF vOTU inh-1)
COc1cc2c(cc1O)[C@@H]1Cc3ccc(OC)c(O)c3CN1CC2	CCHF vOTU inh-1 105.1 (no result: VHR inh abs, 3CLpro inhibitor, RecA splice inh) | CCHF vOTU inh-2 92.6
COC(=O)C1C(O)=C(C=Nc2ccc(N)cc2)C(=O)CC1(C)C (stereo not drawn)	CCHF vOTU inh-1 40 | CCHF vOTU inh-2 inactive
CCC12CCCN3CCc4c(n(c5ccccc45)C(O)(C(=O)OC)C1)C32 (stereo not drawn)	CCHF vOTU inh-1 42 | CCHF vOTU inh-2 inactive
COc1ccc(CN2CCN(Cc3ccccc3C(F)(F)F)CC2)c(OC)c1	CCHF vOTU inh-1 30 | CCHF vOTU inh-2 inactive
Cc1onc(-c2ccccc2Cl)c1C(=O)N1CCC(Cc2ccccc2)CC1	CCHF vOTU inh-1 32 | CCHF vOTU inh-2 inactive
COc1ccc(C2C(C(=O)N3CCCC3)c3cc(OC)c(OC)cc3C(=O)N2C)cc1OC (stereo not drawn)	CCHF vOTU inh-1 31 | CCHF vOTU inh-2 inactive
CCOC(=O)C(=NNc1ccc(Cl)cc1)Sc1nnnn1-c1ccc(C)cc1	none (no result: VHR inh abs, 3CLpro inhibitor, RecA splice inh, CCHF vOTU inh-1)
O=C(Nc1cccc(OC(F)(F)F)c1)C1Cc2c(-c3ccccc3Oc3ccccc3)ccnc2O1 (stereo not drawn)	CCHF vOTU inh-1 30.0 (no result: PriA SSB inh, VHR inh abs, 3CLpro inhibitor, RecA splice inh) | CCHF vOTU inh-2 inactive
COc1ccc(CN=Cc2c(C(=O)O)[nH]c3ccccc23)cc1	none
Cc1cc(C)c(NC(=O)COC(=O)C2CCN(c3ccc(C(F)(F)F)cn3)CC2)c(Cl)c1	none (no result: VHR inh abs, 3CLpro inhibitor)
O=C(Nc1ccc(S(=O)(=O)N2CCC(c3nc4ccccc4[nH]3)CC2)cc1)C1CCCO1 (stereo not drawn)	none (no result: VHR inh abs, 3CLpro inhibitor, RecA splice inh, CCHF vOTU inh-1)
COc1cc(C2C(C#N)=C(N)Oc3n[nH]c(-c4cccs4)c32)cc(OC)c1O (stereo not drawn)	none
COC(=O)CSC1CCN(C(=O)c2c(C)noc2C)C1 (stereo not drawn)	none (no result: VHR inh abs, 3CLpro inhibitor, RecA splice inh, CCHF vOTU inh-1)
Cc1ccc(NS(=O)(=O)c2cccc3cccnc23)c(Br)c1	none
CCc1nc2c(OCC3CCCCC3)cccn2c1N(C)C(=O)c1ccccc1F	CCHF vOTU inh-1 31.0 (no result: PriA SSB inh, VHR inh abs, 3CLpro inhibitor, RecA splice inh) | CCHF vOTU inh-2 inactive
CCn1c(SCc2nc(-c3cccs3)no2)nc2ccccc2c1=O	none (no result: VHR inh abs, 3CLpro inhibitor, RecA splice inh, CCHF vOTU inh-1)
O=C(NCC(O)c1csc2ccccc12)c1ccc2nsnc2c1 (stereo not drawn)	none (no result: VHR inh abs, 3CLpro inhibitor, RecA splice inh, CCHF vOTU inh-1)
COc1cc(OC)c2c(-c3ccccc3)cc(=O)oc2c1C(CC(=O)N1CCN(c2ccccc2)CC1)c1ccc(N(C)C)cc1 (stereo not drawn)	none (no result: 3CLpro inhibitor)
C=CCOc1ccc(C(c2c(C(=O)O)[nH]c3ccccc23)c2c(C(=O)O)[nH]c3ccccc23)cc1	CCHF vOTU inh-1 51.3 | CCHF vOTU inh-2 inactive
CC(=O)c1c2c3c(c(Br)ccc3n(C)c1=O)C(=O)c1ccccc1-2	none
CC1=C(C(=O)N(C(C)C)C(C)C)CC(CC(=O)NC(c2ccccc2)c2ccccc2)C(=O)N1Cc1ccc(C(C)(C)C)cc1 (stereo not drawn)	CCHF vOTU inh-1 35 (no result: PriA SSB inh, VHR inh abs, 3CLpro inhibitor, RecA splice inh) | CCHF vOTU inh-2 inactive
CCc1nc2c(OCCC3CCCCC3)cccn2c1N(C)C(=O)COc1ccccc1	CCHF vOTU inh-1 36.3 (no result: PriA SSB inh, VHR inh abs, 3CLpro inhibitor, RecA splice inh) | CCHF vOTU inh-2 inactive
N#C/C(=C\Nc1ccc2c(c1)OCCO2)c1nc2ccccc2[nH]1	CCHF vOTU inh-1 32.1 | CCHF vOTU inh-2 inactive
Cc1ccccc1-n1c(=S)sc2c(=O)[nH]c(SCC(=O)Nc3cc(F)ccc3F)nc21	none (no result: VHR inh abs, 3CLpro inhibitor, RecA splice inh, CCHF vOTU inh-1)
